From PubChem BioAssay AID2315 (National Center for Advancing Translational Sciences (NCATS), 2010)
The campaign covered roughly 290,000 compounds. About 27,000 (9.3%) were called active. The list comes from a sample in which actives are over-represented; it also holds similar structures and randomly drawn compounds. Values without a mark were called inactive. No stated cut-off is given here; in the data, active means inhibition mostly above about 28% (no sharp cut-off); inactive means mostly below about 43%.

Experiment: A qHTS for Small Molecule Inhibitors of Shiga Toxin; further: 0% is about no effect
Conditions: Vero cells, Shiga toxin protein synthesis inhibition reporter; at 38.7 µM, active compounds read high
Compound `CN1C2C=C(N(C(=O)c3ccc(Cl)cc3)c3ccccc3)CC1CC2` (configuration not stated) has an inhibition of -14.6%.
`CN(Cc1ccccc1)C(=O)c1cccc(C(=O)N(C)Cc2ccccc2)c1` showed an inhibition of -2.11%.
In the case of `COc1ccc(C(=O)NCCCN2CCOCC2)cc1Br`, the inhibition was -13.5%.
`COc1cccc(NC(=O)Cn2c3ccc(F)cc3c3nc4n(c(=O)c32)CCS4)c1` gave an inhibition of -1.58%.
Work on `COc1cc(/C=N/NC(=O)CNC(=O)c2ccncc2)ccc1OC(C)=O` yielded an inhibition of -3.89%.
With `O=C(CN1CCC(NC(=O)C2CC2)CC1)Nc1ccccc1[N+](=O)[O-]` the inhibition was -3.78%.
For `O=C(Nc1ccc(NC(=O)c2ccccc2F)cc1)c1ccccc1F`, the inhibition was -6.19%.
`C=CCSc1nnc(NC(=O)c2ccc(NC(C)=O)cc2)s1` gave an inhibition of 26.6%.
Compound `C/C(=N/NS(=O)(=O)c1ccccc1)c1ccc(NC(=O)C(F)(F)F)cc1` has an inhibition of -9.75%.
With `COc1ccccc1N(C)C(=O)c1cc(S(=O)(=O)N2CCc3ccccc32)cn1C` the inhibition was 8.5%.
With `Nc1nc(CC(=O)CSc2ccc(Cl)cc2)nc(Nc2ccc(F)cc2)n1` the inhibition was -6.2%.
With `O=C(NCc1cccs1)c1ccc(CS(=O)Cc2ccccc2Cl)o1` (configuration not stated) the inhibition was -8.99%.
With `C=CCNC(=S)/N=c1/ccccn1Cc1ccccc1` the inhibition was 2.67%.
With `Cc1ccn2c(=O)c(C(=O)NCCC3=CCCCC3)c(O)nc2c1` the inhibition was 0.166%.
Work on `Cc1c(C(C)(C)O)[nH]c2ccc(C#N)cc12` yielded an inhibition of 7.17%.
For `CCc1ccc(C(=O)COC(=O)c2ccco2)cc1`, the inhibition was 56.1% (active).
For `Clc1ccccc1CSc1nnc(-c2ccco2)c(-c2ccco2)n1`, the inhibition was -3.95%.
With `CC(C)c1nc(CNC(=O)CC2C(=O)NCCN2Cc2cccc(F)c2F)cs1` (configuration not stated) the inhibition was -5.01%.
For `Cc1nc(NC(=O)c2ccc3c(c2)OCCO3)ccc1Br`, the inhibition was 90.6% (active).
Work on `CN(CCc1ccccn1)C1CCCN(S(=O)(=O)c2ccccc2Cl)C1` (configuration not stated) yielded an inhibition of -6.64%.
For `CCCCCc1ccc(-c2cn(Cc3ccc4ccccc4c3)nn2)cc1`, the inhibition was -7.01%.
In the case of `Cc1ccc(SCC(=O)c2sc(-c3ccccc3)nc2C)cc1`, the inhibition was -2.76%.
In the case of `O=C(c1cc(COc2ccc(F)cc2F)on1)N1CCOCC1`, the inhibition was 81.3% (active).
In the case of `CCn1nnnc1SCC(=O)Nc1ccc(N(C)C)cc1`, the inhibition was 44.2% (active).
Compound `COc1ccc(C(=O)N2CCCCC2C(=O)Nc2ccc(-n3nc(C)cc3C)cc2)o1` (configuration not stated) has an inhibition of -7.96%.
In the case of `C/C(=C/c1ccccc1)C(=O)N1CCN(c2ccccc2)CC1`, the inhibition was 18.9%.
In the case of `CCOc1ccc(NC(=O)N(CC(C)C)CC(C)C)cc1`, the inhibition was 26.1%.
In the case of `COc1ccc(Cc2nnnn2CC(=O)O)cc1`, the inhibition was 18.4%.
For `CCCCSc1nc2ccccc2[nH]1`, the inhibition was 79.8% (active).
In the case of `Cn1cc(C(=O)c2ccc(Cl)cc2Cl)cc1C(=O)NN`, the inhibition was -5.33%.
For `O=C(Nc1ccc(S(=O)(=O)Nc2ncccn2)cc1)C12CC3CC(CC(C3)C1)C2`, the inhibition was 17.2%.
Compound `O=C(O)c1cc([N+](=O)[O-])c(Nc2cccc3ccccc23)c([N+](=O)[O-])c1` has an inhibition of 1.25%.
Work on `CC(=O)N1c2ccc(S(=O)(=O)N(C)CC(=O)N(C)Cc3ccccc3)cc2CC1C` (configuration not stated) yielded an inhibition of -1.97%.
For `COc1ccc(-c2noc(CN(C)S(=O)(=O)c3ccc(C)cc3)n2)cc1`, the inhibition was -3.7%.
With `Cc1ccc(-c2noc(CN3CCN(Cc4ccccc4)CC3)n2)cc1` the inhibition was 41.3%.
With `CCOC(=O)c1[nH]c2c(c1C)C(=O)CC(c1ccc(N(C)C)cc1)C2` (configuration not stated) the inhibition was 2.86% (active).
For `O=C(Nc1ccc(Cl)cc1)OCc1cc(-c2ccccc2)on1`, the inhibition was 49.1%.
In the case of `O=C(CSc1ncccn1)N1CCCC1`, the inhibition was 15.5%.
With `O=C(O)c1cccc(N=NN2CCCCCC2)c1` the inhibition was 139% (active).
For `CCN1C(=S)N[C@@H](c2cccc(C(F)(F)F)c2)C(C(=O)OC)=C1C`, the inhibition was -10.1%.
For `CCc1ccc(NC(=O)NC(C)c2ccc3c(c2)OCO3)cc1` (configuration not stated), the inhibition was -6.59%.
In the case of `CCOc1ccc2nc(Cl)c(C3CC(c4ccccc4)=NN3C(=O)c3cccs3)cc2c1` (configuration not stated), the inhibition was -5.57%.
In the case of `CCCS(=O)(=O)N1CCN=C1SCc1cccc(F)c1`, the inhibition was -4.79%.
`COCCCNc1nc2c(-c3cccc(C)c3)nnn2c2ccc(Cl)cc12` gave an inhibition of 9.32%.
With `O=C(Oc1cccc(NC2=NS(=O)(=O)c3ccccc32)c1)c1ccncc1` the inhibition was 2.4%.
Compound `CCc1ccnc(NC(=O)Nc2ccc(OCc3ccccc3)cc2)c1` has an inhibition of 17.6%.
With `CCc1ccc(OCC(O)CN2CCN(CCO)CC2)cc1` (configuration not stated) the inhibition was -8.28%.
For `Cc1ccc(C(=O)NNC(=O)c2cccs2)cc1`, the inhibition was 86.5% (active).
In the case of `COc1cc(CO)ccc1OCC(=O)Nc1cccc2ccccc12`, the inhibition was -2.74%.
`CCN(CC)CCCNC(=O)COc1ccc2oc3c(c2c1)CCCC3` gave an inhibition of -7.61%.
`Cc1cc2c(=O)n(CC(=O)NCC(=O)Nc3ccc(C(C)C)cc3)cnc2s1` showed an inhibition of -9.56%.
With `COc1cc(/C=C2/C(=O)ON=C2C)ccc1OCc1cccc(F)c1` the inhibition was 55.1% (active).
With `O=C(c1cnn2ccccc12)N1CCc2ccccc21` the inhibition was 97.7% (active).
Work on `CCCC(=O)Nc1ccc(Cl)c(NC(=O)c2ccc(Br)o2)c1` yielded an inhibition of -13.8%.
Work on `Cc1cc(C)cc(C(=O)NC(CC(N)=O)c2ccc(N3CCC(N4CCCCC4)CC3)c([N+](=O)[O-])c2)c1` (configuration not stated) yielded an inhibition of -3.41%.
For `CC(C)C[C@H](NC(=O)C1CC(=O)N(c2ccc3c(c2)OCCO3)C1)C(=O)NC1CCCC1` (some centres not stated), the inhibition was -4.71%.
For `Fc1cccc(Cl)c1CSc1ccc(-c2ccco2)nn1`, the inhibition was 89% (active).
Compound `COc1cccc(CNC(=O)CCCC(=O)Nc2cccc([N+](=O)[O-])c2)c1` has an inhibition of -12.3%.
In the case of `CN(Cc1cnccn1)C(=O)c1cc(COc2cccc(C(F)(F)F)c2)on1`, the inhibition was 60.3% (active).
`Cc1ccc(C2Nc3cccc4cccc(c34)N2)cc1` gave an inhibition of -10.1%.
`CCOc1cc(NC(=O)Nc2ccccc2)c(OCC)cc1NC(=O)CC` gave an inhibition of -9.09%.
Compound `CCOC(=O)C1C(c2ccc(O)cc2)NC(=O)NC1(O)C(F)(F)F` (configuration not stated) has an inhibition of -6.9%.
`Cc1cc(C)c(C#N)c(Nc2cccc(Br)c2)n1` showed an inhibition of -8.95%.
With `COCC1CCN(C(=O)C2CCC(=O)N(CC3CCCCC3)C2)CC1` (configuration not stated) the inhibition was 19.8%.
In the case of `Cc1ccc(S(=O)(=O)NCCC(=O)Nc2cccc(S(N)(=O)=O)c2)cc1C`, the inhibition was 3.14%.
Work on `Cc1cc(C(=O)NC2CCCc3c2cnn3-c2cccc(C)c2C)c(C)o1` (configuration not stated) yielded an inhibition of 3.44%.
With `CCOC(=O)c1sc(NC(=O)c2sc(C)nc2C)nc1C` the inhibition was 30.3%.
Compound `COC(=O)[C@H](Cc1ccccc1)NC(=O)N1CC(C)OC(C)C1` (some centres not stated) has an inhibition of -8.27%.
Compound `CC(NC(=O)c1ccco1)c1ccc2c(c1)OCO2` (configuration not stated) has an inhibition of -15.1%.
With `O=C(Nc1ccc(C(=O)O)c(O)c1)c1ccccc1` the inhibition was 2.52%.
`CC1CCN(CC(=O)c2c[nH]c3ccccc23)CC1` showed an inhibition of 15.1%.
With `CN(C)c1ccc(/C=N/NC(=O)c2ccc(Cn3cc(Br)cn3)o2)cc1` the inhibition was 73.5% (active).
In the case of `COc1cc2ccccc2cc1C(=O)Nc1ccc(N2CCOCC2)cc1`, the inhibition was 18.7%.
Compound `COc1ccc(C/C(C)=N/NC(=O)c2ccncc2)cc1` has an inhibition of 13.5%.
Work on `O=C(Cc1cccs1)Nc1cccc(-c2nc3ccccc3[nH]2)c1` yielded an inhibition of 3.19%.
`O=C(O)c1ccc(-n2nc(-c3ccccc3)c3ccccc3c2=O)cc1` gave an inhibition of 17.9%.
In the case of `O=C(c1cccs1)C1C(c2ccc(Br)cc2)NC(=S)NC1(O)C(F)(F)F` (configuration not stated), the inhibition was 69.1% (active).
In the case of `Cc1ccc(O)c(NC(=O)c2cc(-c3ccco3)on2)c1`, the inhibition was 81.4% (active).
With `c1ccc(C2=Nc3cccc4cccc(c34)N2)cc1` the inhibition was 3.03%.
In the case of `O=C(Oc1ccc(-c2nc(-c3ccccn3)no2)cc1)c1ccccc1`, the inhibition was 33% (active).
`COc1cc(CC(=O)Nc2nc(-c3ccc(F)c(F)c3)cs2)cc(OC)c1OC` showed an inhibition of -5.98%.
`CC(C)(C)NC(=O)NC(=O)COC(=O)C1c2ccccc2Oc2ccccc21` showed an inhibition of -5.17%.
Work on `Cc1ccccc1Nc1c(-c2ccccc2)nc2ncccn12` yielded an inhibition of 19.2%.
In the case of `CC(Sc1nnc(-c2ccccc2F)n1C1CC1)C(N)=O` (configuration not stated), the inhibition was -9.07%.
`COc1ccc(CCNC(=O)CSCc2ccc(Br)cc2)cc1OC` showed an inhibition of -18.8%.
In the case of `Cc1cc(=O)n2[nH]c(-c3sccc3-n3c(C)ccc3C)cc2n1`, the inhibition was 34.4%.
Work on `Cc1cccc(CSc2nnc(NC(=O)CSc3nnc(C)s3)s2)c1` yielded an inhibition of -22%.
In the case of `CS(=O)(=O)c1ccc2nc(NC(=O)CN3CCCCCC3)sc2c1`, the inhibition was 18.3%.
For `Cc1ccc(NC(=O)c2c(NC(=O)CCC(=O)O)sc3c2CCCCC3)cc1`, the inhibition was 42.9% (active).
In the case of `O=C(Nc1cccc(Cl)c1N1CCOCC1)c1ccc2c(c1)OCCO2`, the inhibition was 121%.
In the case of `CCN1CCN(Cc2c(O)ccc3c(=O)c(-c4ccc(OC)c(OC)c4)c(C(F)(F)F)oc23)CC1`, the inhibition was 21.4% (active).
`N#Cc1c(-c2ccc(F)cc2)nc(-c2ccccc2)[nH]c1=O` showed an inhibition of -4.47%.
